Measured values taken from article PMC5540273 (PLoS ONE, 2017).

System: TAOK2
Conditions: concentration: 1 μM, replicates: in singlicate; n = 1
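Note: KINOMEscan kinase panel screen.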

Row | SMILES | %Inh [%]
1 | Cl.Nc1ncnc2occ(-c3ccc(NC(=O)Nc4cc(C(F)(F)F)ccc4F)cc3)c12 [SB-707548] | 22
2 | O=C(NOCC1CC1)c1ccc(F)c(F)c1Nc1ccc(I)cc1Cl | 0
3 | CCc1ccnc(/C=C/c2n[nH]c3cc(Sc4ccccc4C(=O)NC)ccc23)c1 | 100
4 | CN1c2ccc(CNc3ccc(F)cc3)cc2-c2c(cnn2C)S1(=O)=O | 23
5 | COc1cc2c(cc1OC[C@@H](O)CO)ncc1c3ccc(C#N)cc3[nH]c21 | 0
6 | COc1ccc(S(=O)(=O)NC2CCN(c3cc(C)nc(Nc4cccc(C#N)c4)n3)CC2)cc1.O=C(O)C(F)(F)F [GSK1653539] | 0
7 | Cc1ccc(NC(=O)c2ccnc(N3CCN(C)CC3)c2)cc1-c1ccc(C(=O)NCC2CC2)cc1 [GW775604] | 13
8 | Cc1c2ccc(N(C)c3ccnc(Nc4cccc(S(N)(=O)=O)c4)n3)cc2nn1Cc1ccccc1.Cl.Cl [GW787226] | 72
9 | CC(=O)Nc1ccc(COc2ccc(Nc3ccnc4cc(-c5ccccn5)ccc34)cc2)cc1.Cl [GW440148] | 0
10 | NCCNS(=O)(=O)c1ccc(-c2ccnc3[nH]ccc23)cc1 [GSK977617] | 0
11 | Cc1nnc(-c2ccc3occ(-c4ccc(C(C)O)cc4)c3c2)o1 (stereo not drawn) | 8
12 | CNc1ncnc2[nH]ncc12 [SKF-18355] | 24
13 | Cn1cc(-c2ccc3c(c2)CCN3C(=O)Cc2ccccc2Cl)c2c(N)ncnc21 [GSK2608885] | 0
14 | Cc1cccc(-c2nc(-c3ccc(S(C)(=O)=O)cc3)sc2-c2ccncc2)c1 | 0
15 | O=C1NC(=O)C(N2CCc3ccccc32)=C1c1cccc(Cl)c1 [SB-408010] | 0
16 | Cc1cccc(Cn2ccn3c(=O)cc(N4CCOCC4)nc23)c1 [GSK2297542] | 5
17 | Cl.Oc1cccc(Nc2ccnc3cc(-c4ccncc4)ccc23)c1 [GW494601] | 0
18 | O=c1cc(N2CCOCC2)nc2n(Cc3cccc(F)c3)ccn12 [GSK2297430] | 0

Row | SMILES | %Inh [%]
19 | CC(C)(C)n1cnc2c(N)ncnc21 [SKF-97359] | 0
20 | Fc1ccc(-c2nn3c(OCC(F)(F)F)cccc3c2-c2ccncc2)cc1 [GW514784] | 0
21 | CSc1ccc(-c2cc3ncnc(SCC(=O)O)c3s2)cc1 | 0
22 | [2H]C([2H])(c1cccc(C(F)(F)F)c1C)n1ccn2c(=O)nc(N3CCOCC3)cc12 [GSK2336394] | 0
23 | Cc1ccc(C(=O)NCC(N)=O)cc1-n1c(C)cc(OCc2ccc(F)cc2F)c(Br)c1=O | 7
24 | COc1cc2ncn(-c3cc(OCc4sccc4Cl)c(C(N)=O)s3)c2cc1OC [GSK448459] | 0
25 | O=C(NCCNc1ccnc(Nc2ccc(F)cc2)n1)c1cc2ccccc2s1 [GSK1379874] | 0
26 | O=C(NCCNc1ccnc(Nc2ccc(F)cc2)n1)Nc1ccccc1F [GSK1379880] | 0
27 | CCn1cnc2c(N)ncnc21 [GW345098] | 4
28 | Cc1cn2c(=O)cc(N3CCOCC3)nc2n1Cc1cccc(Cl)c1Cl [GSK2334006] | 0
29 | CN(C(=O)c1ccc(-c2cc(-c3c[nH]nc3-c3ccccn3)ccn2)cc1)C1CCOCC1 [GW810083] | 0
30 | COC(=O)Nc1nc2cc(Oc3ccc(NC(=O)Nc4cc(F)ccc4F)cc3)ccc2[nH]1.Cl [GW701424] | 0
31 | COc1ccc(CNC(=O)NC2CCN(c3ccnc(Nc4ccc(OC)cc4)n3)C2)cc1 (stereo not drawn) [GSK1379727] | 7
32 | Cc1cccc(-c2nc(Nc3ccc4ncsc4c3)c3ccccc3n2)n1 [GW867588] | 0
33 | NS(=O)(=O)c1cccc(-c2ccc3ncc(N4CCOCC4)nc3c2)c1 [GSK1535721] | 0
34 | C[C@@H](Oc1cc(-n2cnc3ccc(NC(=O)NC(C)(C)C)cc32)sc1C(N)=O)c1ccccc1Cl [GSK346294] | 2
35 | COc1ccc(Nc2nccc(N3CCC(NC(=O)Nc4cccc(C(C)=O)c4)C3)n2)cc1 (stereo not drawn) [GSK1379731] | 0
36 | Cc1nnc(-c2ccc3ncc(-c4ccc(S(C)=O)cc4)n3c2)o1 (stereo not drawn) | 0
